Bioassay records: PubChem, National Center for Advancing Translational Sciences (NCATS)
A selection: hits, their analogues and other compounds. The true share with any hit is near 12%.
PLK1 PBD inh = inhibitors of human PLK1 polo-box domain binding; Potency, µM, for the others: max response, negative = inhibition, actives largely listed as inhibitors; P53350; actives 2.8% (n = 360,000); Plk1 PBD binding of FITC phosphopeptide, fluorescence polarization; also: series mostly up to about 57 µM; % is scaled to controls: 0 for no effect and ±100 for the full control effect; nearly all actives have a fitted effect of over 65% in size
Target sequence (P53350 whole entry, looked up, the tested form may be a part): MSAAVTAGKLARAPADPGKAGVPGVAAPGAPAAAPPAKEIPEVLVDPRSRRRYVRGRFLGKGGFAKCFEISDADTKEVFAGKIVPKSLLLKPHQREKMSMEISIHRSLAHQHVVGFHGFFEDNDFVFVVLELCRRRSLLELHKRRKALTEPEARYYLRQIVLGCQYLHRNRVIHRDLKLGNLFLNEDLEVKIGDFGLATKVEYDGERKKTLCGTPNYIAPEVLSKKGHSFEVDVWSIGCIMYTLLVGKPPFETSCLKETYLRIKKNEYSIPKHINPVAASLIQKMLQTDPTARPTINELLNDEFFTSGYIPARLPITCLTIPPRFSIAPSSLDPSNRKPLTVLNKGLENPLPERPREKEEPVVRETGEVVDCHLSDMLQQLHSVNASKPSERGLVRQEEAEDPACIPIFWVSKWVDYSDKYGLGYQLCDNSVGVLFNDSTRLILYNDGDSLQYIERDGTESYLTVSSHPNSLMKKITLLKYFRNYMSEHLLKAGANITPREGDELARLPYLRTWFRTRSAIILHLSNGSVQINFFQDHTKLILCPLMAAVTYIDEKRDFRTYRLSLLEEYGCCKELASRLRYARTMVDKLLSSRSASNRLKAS
HP1b binding inh = blocks HP1-beta chromodomain binding to methylated histone tails; P83916; AlphaScreen HP1-beta / biotin-H3K9me3 peptide binding; Potency, µM (doses to about 114 µM), without a hit: at the top dose activity change, negative = inhibition, hits mostly inhibitors; actives 0.56% (n = 390,000); AID 540317; also: nearly all actives have a fitted effect of over 70% in size
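HP1-beta protein (50 nM final) preincubated 30 min at room temperature with biotinylated H3(1-18)K9me3 peptide (50 nM) in PBS pH 7.4, 0.01% Tween-20, then compound added for 30 min. AlphaScreen streptavidin donor/nickel chelate acceptor beads (10 ug/mL final), 30 min dark, luminescence read.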
BAZ2B block = blocks human BAZ2B | AlphaScreen BAZ2B-H3K14Ac peptide displacement | AID 504333 | Potency, µM (highest dose often 114 µM), for the others: at the highest dose activity change, negative = inhibition, most hits filed as inhibitors | actives 4.4% (n = 360,000); also: % is scaled to controls: 0 for no effect and ±100 for the full control effect; nearly all actives have a fitted effect of over 60% in size
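AlphaScreen luminescence quantifies BAZ2B engagement of H3K14Ac peptide; the protein and biotinylated peptide are both at 50 nM final, buffer PBS pH 7.4 with 0.01% Tween-20, all steps at room temperature.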
G9a block = G9a (human) methyltransferase inhibition; Potency, µM (doses to about 102 µM), for inactives: at the top dose activity, negative = inhibition, hits mostly inhibitors; G9a H3K9 monomethylation, AlphaScreen, 2 h; actives 8.8% (n = 350,000); Q96KQ7; also: % is scaled to controls: 0 for no effect and ±100 for the full control effect; nearly all actives have a fitted effect of over 75% in size
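Methyltransferase reactions run at room temperature for 2 h (20 nM enzyme, 500 nM biotin-H3K9 peptide, 20 uM SAM) after a 15 min compound preincubation; product detected by AlphaScreen beads and anti-H3K9me1 antibody.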
Sfp PPTase inh = blocks B. subtilis Sfp PPTase activity. Q9F4F7. Biochemical Sfp PPTase activity, qHTS. Potency, µM, for the others: largest response in the series, negative = inhibition, actives largely listed as inhibitors. actives 3.5% (n = 310,000). AID 1490;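 also: the enzyme is Sfp with the accession as filed and its product quenches rhodamine fluorescence; 0% = enzyme reaction without inhibitor and -100% = no enzyme wells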
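With Hepes-Na pH 7.6 buffer containing 10 mM MgCl2, Sfp (15 nM) modified BHQ-2-YbbR (12.5 uM) using rhodamine-CoA (5 uM). Two reads 30 minutes apart at 525/598 nm yielded each well's rate.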
JMJD2A Tudor = JMJD2A Tudor domain (human) inhibition; AlphaScreen JMJD2A-Tudor / H3K4me3 peptide binding; O75164; AID 504339; Potency, µM (titrated, usually from 114 µM), for the others: at the top dose activity change, negative = inhibition, hits mostly inhibitors; actives 4.4% (n = 390,000); also: % is scaled to controls: 0 for no effect and ±100 for the full control effect; nearly all actives have a fitted effect of over 50% in size
The depositor's hits bear a star; ? = inconclusive; nt = no result given; [ ] = dose if it differs, or a comment. Calls follow the shape of the dose curve; as a rule, active = well fitted curve in the direction sought with a large enough effect; inconclusive = small, poorly fitted or top-dose-only effect, or another doubt; inactive = no such curve, though single readings can be large; an effect the other way counts as inactive or inconclusive. Potency is read from the fitted curve at half-maximal effect.

SMILES	PLK1 PBD inh	HP1b binding inh	BAZ2B block	G9a block	Sfp PPTase inh	JMJD2A Tudor
NS(=O)(=O)c1ccc(NNC(=O)c2sccc2Cl)cc1	-23.5%	44.9%	33.0%	7.08µM*	12.5%	2.8%
CCCCCC(=O)NNC(=S)NC(=O)c1ccc([N+](=O)[O-])cc1	10.6µM*	?	-36.8%	2.51µM*	35.5µM*	?
COc1ccc(C)cc1NCc1ccc([N+](=O)[O-])cc1	-1.0%	?	39.8µM*	-0.8%[0.501 µM]	4.7%	50.1µM*
O=C(NCc1ccccc1)[C@@H]1C[C@H]1[C@@H](NP(=O)(c1ccccc1)c1ccccc1)c1ccccc1	-22.0%	15.8%	-25.0%	1.5%	1.8%	-15.3%
CCCCCCCCNS(=O)(=O)CCNCc1ccccc1OC	-0.1%	37.2%	nt	nt	nt	-7.9%
CNC(=S)NNC(=O)COc1ccc(C)c(C)c1	-9.0%	7.8%	-5.1%	31.6µM*	4.9%	50.1µM*
O=C(Nc1nc2c(s1)CCCC2)Oc1ccccc1	-1.6%	13.3%	-34.0%	-10.4%[59 µM]	7.9%	-4.5%
O=c1c2cc(Br)ccc2[nH]c(=S)n1Cc1ccccn1	?	47.2%	-3.6%	7.94µM*	8.9%	-8.1%
CCOc1cc(/C=N/n2cnnc2)ccc1OCC(=O)Nc1ccccc1OC	-6.6%	26.4%	1.6%	-5.7%[12.7 µM]	7.4%	-14.0%
O=C(CSc1nc(=O)n(Cc2ccncc2)c2c1CCC2)Nc1ccc(F)cc1F	nt	35.9%	-19.0%	6.7%[59 µM]	nt	-4.2%
COc1ccc(S(=O)(=O)NCC(=O)N(CC(=O)NCC2CCCO2)Cc2ccc(F)cc2)cc1 (stereo unspecified)	-12.3%	56.2%	1.6%	13.9%[59 µM]	14.3%	-1.4%
O=C(c1ccccc1)N1CCN(CCc2ccccn2)CC1	0.5%	46.6%	3.0%	20.8%	8.2%	-13.4%
COC(=O)c1cc(=O)n(Cc2ccc(OC)c(OC)c2)c(=Nc2ccc(F)cc2)s1	-7.9%	-10.8%	15.3%	?	?	?
CSc1ccc(S(=O)(=O)N2CCC(C(=O)N3CCc4ccccc4C3)CC2)cc1	-1.0%	12.4%	-18.2%	39.8µM*	21.5%	-13.0%
Fc1ccc(-c2nn3c(C4COc5ccccc5O4)nnc3s2)cc1 (stereo unspecified)	21.2µM*	?	0.1%	3.16µM*	39.8µM*	?
Cc1ccc(/C=N/Nc2cc(C)nc(N3CCOCC3)n2)cc1	1.3%	21.5%	-6.6%	2.9%	6.8%	?
COC(=O)C1=C(C)N(c2ccc(C)c(C)c2)/C(=C/c2ccc(O)cc2)C1=O	-1.7%	4.5%	0.9%	?	-5.2%	-29.4%
OC(CNCc1ccccc1)COCc1ccc(Cl)cc1 (stereo unspecified)	-8.4%	35.3%	50.1µM*	10µM*	-18.9%	-16.9%[57.1 µM]
Brc1ccccc1-c1nnc2sc(Cc3ccccc3)nn12	-6.5%	26.7%	3.7%	?	-16.1%	-7.4%
Cc1[nH]c(-c2ccc3c(c2)OCO3)nc1C(=O)O	-7.5%	10.4%	50.1µM*	10µM*	56.2µM*	22.4µM*
Cn1c(=O)oc2cc(S(=O)(=O)N3CCC(C(=O)Nc4ccc(F)c(Cl)c4)CC3)ccc21	nt	38.4%	-12.7%	-29.8%[59 µM]	nt	-10.9%
CCC(C(=O)O)N1C(=O)/C(=C/C(C)=C/c2ccccc2)SC1=S (stereo unspecified)	23.8µM*	?	?	?	?	?
Cc1cccc(NC(=O)NCc2ccc3c(c2)cc(C)n3C)c1	-2.0%	-5.0%	?	?	50.1µM*	?
CCCc1nnc(NC(=O)C2CC(=O)N(CCc3ccc(F)cc3)C2)s1 (stereo unspecified)	?	-7.6%	-23.6%	?	-6.6%	-11.9%
O=C(Nc1ccccc1N1CCCC1)C1CCN(S(=O)(=O)c2cccc(C(F)(F)F)c2)CC1	-1.8%	42.8%	?	14.1µM*	nt	?
SMILES	PLK1 PBD inh	HP1b binding inh	BAZ2B block	G9a block	Sfp PPTase inh	JMJD2A Tudor
COc1ccc(NC(=O)COc2cccc3c2CCN(C)C3=O)c(OC)c1	4.2%	32.1%	-28.3%	9.6%	7.0%	-8.8%
Cc1c(Cc2ccccc2)sc(/N=C/c2c(O)ccc3ccccc23)c1C(N)=O	?	?	?	3.16µM*	35.5µM*	?
O=C(N1CCc2[nH]c3ccccc3c2C1)C(F)(F)F	37.7µM*	12.9%	-23.4%	10.1%	7.7%	-21.7%
Cc1ccc(S(=O)(=O)/N=C2/NC(=O)/C(=C/c3ccccc3)S2)cc1	?	10.2%	?	50.1µM*	8.7%	-18.9%
COc1ccc(OC)c2sc(N3CCN(C(=O)c4ccc([N+](=O)[O-])s4)CC3)nc12	-6.3%	-10.7%	?	35.5µM*	nt	?
COc1cccc([C@@H]2Oc3ccc(Br)cc3C[C@H]2O)c1	nt	nt	nt	nt	19.3%	nt
CCCCn1c(N)c(N(C)C(=O)c2ccc(Br)o2)c(=O)[nH]c1=O	-2.6%	31.8%	15.4%	-0.2%[2.33 µM]	nt	6.5%
COc1cccc(C(=O)NC(=S)NCc2ccco2)c1	-16.8%	12.8%	-35.3%	?	-16.4%	-13.1%[57.1 µM]
CCN(CC)C(c1ccc(F)cc1)c1nnnn1C1CCCCC1 (stereo unspecified)	-4.5%	31.6%	-30.6%	89.1µM*	5.8%	7.4%
COc1ccc(N(CC(=O)Nc2ccccc2C(F)(F)F)C2=NC3CS(=O)(=O)CC3S2)cc1 (stereo unspecified)	4.2%	27.4%	-0.3%	22.8%	6.9%	-2.7%
Cc1ccc(C)c(NC(=O)CCC(=O)N/N=C/c2ccc3c(c2)OCO3)c1	16.8µM*	-20.8%	14.4%	14.7%	-4.8%	?
Cc1cccc(NC(=O)CN2C(=O)N/C(=C\c3ccc(-c4cccc(C(=O)O)c4)o3)C2=O)c1	?	4.9%	-19.8%	44.7µM*	39.8µM*	-18.2%
Cc1cccc(NC(=O)CC2(CC(=O)O)CCCC2)c1	2.9%	18.8%	8.7%	20.0%	16.4%	-5.0%
CC(OCc1ccccc1)C(NC(=O)OC(C)(C)C)C(=O)NC1COC2CC(n3cc(F)c(=O)[nH]c3=O)OC12 (stereo unspecified)	nt	30.6%	nt	nt	2.7%	-6.9%
CC(=O)CSc1nc2nccnc2[nH]1	1.6%	nt	nt	nt	nt	nt
Cc1cc2ccccn2c1C(=O)c1cc([N+](=O)[O-])cc([N+](=O)[O-])c1	-6.4%	?	10µM*	31.6µM*	4.1%	17.8µM*
